The panel holds about 79,000 compounds, 15% with a hit somewhere; the sample as a whole holds those more often. Unmarked numbers belong to inactive results. Active and inactive are the calls of the source. Rule as the data show it: active = growth inhibition above about 70%; inactive = the rest.
Key:
[1] = NCI Yeast Anticancer Drug Screen. Data for the rad50 strain (AID 155);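 also: 0% = growth of vehicle-only cultures of the same strain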; settings: S. cerevisiae rad50 strain growth inhibition, hits give high values
In short: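 Genetically altered yeast (DNA repair pathway); compound treatment; growth inhibition vs vehicle ctrl.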

[2] = NCI Yeast Anticancer Drug Screen. Data for the mec2-1 strain (AID 157); settings: S. cerevisiae mec2-1 strain, hits give high values
In short: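 Using mec2-1 yeast: add compound, measure growth, express inhibition versus vehicle-treated cultures.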

[3] = NCI Yeast Anticancer Drug Screen. Data for the sgs1 mgt1 strain (AID 161);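 also: 0% = growth of cultures given vehicle only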; settings: S. cerevisiae sgs1 mgt1 strain, hits give high values
In short: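 This yeast growth screen uses a strain with defined DNA-repair lesions; compound-treated growth is compared with vehicle-treated growth.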

[4] = NCI Yeast Anticancer Drug Screen. Data for the cln2 rad14 strain (AID 165);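 also: 0% = growth equal to vehicle treated cultures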; settings: S. cerevisiae cln2 rad14 strain, hits give high values
In short: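 Yeast strain cln2 rad14, bearing defects in cell cycle control and DNA repair, serves as the test system; values reflect growth inhibition compared with vehicle.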

[5] = NCI Yeast Anticancer Drug Screen. Data for the bub3 strain (AID 167); settings: S. cerevisiae bub3 mutant strain, hits give high values
In short: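 Yeast carrying a defined mutation is treated with each compound, and growth is compared with that of vehicle-exposed cells to give inhibition.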

[6] = NCI Yeast Anticancer Drug Screen. Data for the mlh1 rad18 strain (AID 175); settings: S. cerevisiae mlh1 rad18 strain growth inhibition, hits give high values
In short: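 Steps: expose repair-defective yeast to compound; measure growth; express inhibition against vehicle-treated controls.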

[7] = at 5.0 µM (retest, dose inferred, filed as 0.5)
[8] = at 50.0 µM (retest, dose inferred, filed as 5.0)

Cc1[nH]c2ccccc2c1/C=C1\C(=O)C2CCC1C2 (stereo not given)
growth inhibition [1, 7]: -7% | growth inhibition [1, 8]: 75% (active) | growth inhibition ([1]; at 50.0 µM): 95.4% (active) | growth inhibition [2, 7]: -4% | growth inhibition [2, 8]: 73% (active) | growth inhibition ([2]; at 50.0 µM): 34.6% | growth inhibition [3, 7]: -6% | growth inhibition [3, 8]: 92% (active) | growth inhibition ([3]; at 50.0 µM): 71.3% (active) | growth inhibition [4, 7]: -4% | growth inhibition [4, 8]: 38% | growth inhibition ([4]; at 50.0 µM): 45.4% | growth inhibition [5, 7]: -16% | growth inhibition [5, 8]: 80% (active) | growth inhibition ([5]; at 50.0 µM): 39% | growth inhibition [6, 7]: -14% | growth inhibition [6, 8]: 80% (active) | growth inhibition ([6]; at 50.0 µM): 86.9% (active)

CC[n+]1c(/C=C/c2cc(C(=O)OC)n3c2sc2ccccc23)sc2ccccc21
growth inhibition [1, 7]: 43% | growth inhibition [1, 8]: 99% (active) | growth inhibition ([1]; at 50.0 µM): 99% (active) | growth inhibition [2, 7]: 38% | growth inhibition [2, 8]: 99% (active) | growth inhibition ([2]; at 50.0 µM): 99.2% (active) | growth inhibition [3, 7]: 3% | growth inhibition [3, 8]: 99% (active) | growth inhibition ([3]; at 50.0 µM): 99.2% (active) | growth inhibition [4, 7]: 25% | growth inhibition [4, 8]: 99% (active) | growth inhibition ([4]; at 50.0 µM): 98.4% (active) | growth inhibition [5, 7]: 49% | growth inhibition [5, 8]: 99% (active) | growth inhibition ([5]; at 50.0 µM): 98.6% (active) | growth inhibition [6, 7]: 61% | growth inhibition [6, 8]: 99% (active) | growth inhibition ([6]; at 50.0 µM): 98.8% (active)

COc1ccc(C(=O)Nc2ccc(O)c(=O)cc2)cc1
growth inhibition [1, 7]: 2% | growth inhibition [1, 8]: 42% | growth inhibition ([1]; at 50.0 µM): 93.5% (active) | growth inhibition [2, 7]: 38% | growth inhibition [2, 8]: 59% | growth inhibition ([2]; at 50.0 µM): 17.8% | growth inhibition [3, 7]: 25% | growth inhibition [3, 8]: 66% | growth inhibition ([3]; at 50.0 µM): 73.3% (active) | growth inhibition [4, 7]: 14% | growth inhibition [4, 8]: 2% | growth inhibition ([4]; at 50.0 µM): -60.6% | growth inhibition [5, 7]: 16% | growth inhibition [5, 8]: 15% | growth inhibition ([5]; at 50.0 µM): 87.4% (active) | growth inhibition [6, 7]: 21% | growth inhibition [6, 8]: 77% (active) | growth inhibition ([6]; at 50.0 µM): 55.6%

Cc1cc(Cl)ccc1OCC(=O)Oc1c(Cl)c(Cl)c(Cl)c(Cl)c1Cl
growth inhibition [1, 7]: 7% | growth inhibition [1, 8]: 36% | growth inhibition ([1]; at 50.0 µM): 65.8% | growth inhibition [2, 7]: 8% | growth inhibition [2, 8]: 13% | growth inhibition ([2]; at 50.0 µM): 73% (active) | growth inhibition [3, 7]: 0% | growth inhibition [3, 8]: 42% | growth inhibition ([3]; at 50.0 µM): 67.6% | growth inhibition [4, 7]: -12% | growth inhibition [4, 8]: 33% | growth inhibition ([4]; at 50.0 µM): 42.8% | growth inhibition [5, 7]: -6% | growth inhibition [5, 8]: 19% | growth inhibition ([5]; at 50.0 µM): 68.9% | growth inhibition [6, 7]: 7% | growth inhibition [6, 8]: 50% | growth inhibition ([6]; at 50.0 µM): 76% (active)

CN(C)c1ccc2c(c1)Cc1cc(NC(=O)/C=C/C(=O)O)ccc1-2
growth inhibition [1, 7]: -31% | growth inhibition [1, 8]: -21% | growth inhibition ([1]; at 50.0 µM): -6.7% | growth inhibition [2, 7]: -10% | growth inhibition [2, 8]: -19% | growth inhibition ([2]; at 50.0 µM): -2.05% | growth inhibition [3, 7]: -13% | growth inhibition [3, 8]: 12% | growth inhibition ([3]; at 50.0 µM): -8.55% | growth inhibition [4, 7]: -5% | growth inhibition [4, 8]: 6% | growth inhibition ([4]; at 50.0 µM): -5.6% | growth inhibition [5, 7]: 2% | growth inhibition [5, 8]: -3% | growth inhibition ([5]; at 50.0 µM): -10.7% | growth inhibition [6, 7]: -2% | growth inhibition [6, 8]: 7% | growth inhibition ([6]; at 50.0 µM): -4.7%

CS(=O)(=O)OCCN(CCOS(C)(=O)=O)c1ccc(C=Nc2cccc(Cl)c2)cc1
growth inhibition [1, 7]: 35% | growth inhibition [1, 8]: 90% (active) | growth inhibition ([1]; at 50.0 µM): 92.7% (active) | growth inhibition [2, 7]: 40% | growth inhibition [2, 8]: 91% (active) | growth inhibition ([2]; at 50.0 µM): 86.5% (active) | growth inhibition [3, 7]: 17% | growth inhibition [3, 8]: 74% (active) | growth inhibition ([3]; at 50.0 µM): 88.8% (active) | growth inhibition [4, 7]: 17% | growth inhibition [4, 8]: 86% (active) | growth inhibition ([4]; at 50.0 µM): 71.3% (active) | growth inhibition [5, 7]: 1% | growth inhibition [5, 8]: 50% | growth inhibition ([5]; at 50.0 µM): 43% | growth inhibition [6, 7]: 70% (active) | growth inhibition [6, 8]: 95% (active) | growth inhibition ([6]; at 50.0 µM): 96.7% (active)

Nc1ccc2c(SCCSc3c4ccccc4nc4cc(N)ccc34)c3ccccc3nc2c1
growth inhibition [1, 7]: 25% | growth inhibition [1, 8]: 81% (active) | growth inhibition ([1]; at 50.0 µM): 56% | growth inhibition [2, 7]: 20% | growth inhibition [2, 8]: 62% | growth inhibition ([2]; at 50.0 µM): 33% | growth inhibition [3, 7]: 28% | growth inhibition [3, 8]: 76% (active) | growth inhibition ([3]; at 50.0 µM): 52.6% | growth inhibition [4, 7]: 6% | growth inhibition [4, 8]: 28% | growth inhibition ([4]; at 50.0 µM): -8.65% | growth inhibition [5, 7]: 1% | growth inhibition [5, 8]: -14% | growth inhibition ([5]; at 50.0 µM): -6.05% | growth inhibition [6, 7]: 23% | growth inhibition [6, 8]: 46% | growth inhibition ([6]; at 50.0 µM): 29.9%

COC(=O)[C@@H]1c2cc3c(c(O)c2[C@@H](OC2OC(C)C(OC)C(C)(OC)C2OC)C[C@]1(C)O)C(=O)c1c(O)cc2c(c1C3=O)O[C@H]1O[C@]2(C)[C@H](O)[C@@H](N(C)C)[C@@H]1O (stereo not given in full)
growth inhibition [1, 7]: 61% | growth inhibition [1, 8]: 98% (active) | growth inhibition ([1]; at 50.0 µM): 90.8% (active) | growth inhibition [2, 7]: 45% | growth inhibition [2, 8]: 99% (active) | growth inhibition ([2]; at 50.0 µM): 93% (active) | growth inhibition [3, 7]: 35% | growth inhibition [3, 8]: 99% (active) | growth inhibition ([3]; at 50.0 µM): 92.3% (active) | growth inhibition [4, 7]: 33% | growth inhibition [4, 8]: 98% (active) | growth inhibition ([4]; at 50.0 µM): 90.6% (active) | growth inhibition [5, 7]: 60% | growth inhibition [5, 8]: 99% (active) | growth inhibition ([5]; at 50.0 µM): 91.2% (active) | growth inhibition [6, 7]: 79% (active) | growth inhibition [6, 8]: 98% (active) | growth inhibition ([6]; at 50.0 µM): 89.8% (active)

O=C(Nc1ccc(S(=O)(=O)NC2CCCCC2)cc1)OCc1ccccc1
growth inhibition [1, 7]: 91% (active) | growth inhibition [1, 8]: 17% | growth inhibition ([1]; at 50.0 µM): 57% | growth inhibition [2, 7]: 99% (active) | growth inhibition [2, 8]: 26% | growth inhibition ([2]; at 50.0 µM): 9.85% | growth inhibition [3, 7]: 100% (active) | growth inhibition [3, 8]: 12% | growth inhibition ([3]; at 50.0 µM): 73% (active) | growth inhibition [4, 7]: 28% | growth inhibition [4, 8]: -10% | growth inhibition ([4]; at 50.0 µM): 30.7% | growth inhibition [5, 7]: 99% (active) | growth inhibition [5, 8]: 43% | growth inhibition ([5]; at 50.0 µM): 28.4% | growth inhibition [6, 7]: 91% (active) | growth inhibition [6, 8]: 30% | growth inhibition ([6]; at 50.0 µM): 54.6%

O=C1CC(c2ccccc2)C(=O)N2C(=O)CC(c3ccccc3)C(=O)N12 (stereo not given)
growth inhibition [1, 7]: 1% | growth inhibition [1, 8]: 28% | growth inhibition ([1]; at 50.0 µM): 42.2% | growth inhibition [2, 7]: 2% | growth inhibition [2, 8]: 3% | growth inhibition ([2]; at 50.0 µM): 7.6% | growth inhibition [3, 7]: -5% | growth inhibition [3, 8]: 8% | growth inhibition ([3]; at 50.0 µM): 1.35% | growth inhibition [4, 7]: -5% | growth inhibition [4, 8]: -9% | growth inhibition ([4]; at 50.0 µM): -27.1% | growth inhibition [5, 7]: 0% | growth inhibition [5, 8]: 28% | growth inhibition ([5]; at 50.0 µM): 71.5% (active) | growth inhibition [6, 7]: 2% | growth inhibition [6, 8]: -7% | growth inhibition ([6]; at 50.0 µM): 45.8%
